# Reference: PubChem BioAssay AID1851 (National Center for Advancing Translational Sciences (NCATS), 2009)
# Values joined by “and” are separate entries in the source; they are usually repeats but may differ in a detail not shown here. Equal values may be shown once. Out of some 16,000 compounds screened, about 5,800 (36%) were called active. Inconclusive results (about 23%) are left out. The call rests on the fitted dose curve; in most records, active means well fitted curve in the direction sought with a large enough effect; inconclusive means small, poorly fitted or top-dose-only effect, or effect the other way; inactive means no such curve, though single readings can be large or run the other way. The list shows a part of the results. A structure can be active in one record and inactive in another.
# Biological target: Cytochrome P450 2C19 (Homo sapiens) (UniProt P33261)
# Assay: Cytochrome panel assay with activity outcomes
# Settings: recombinant CYP, pro-luciferin dealkylation, luminescence, p450-cyp2c19; series mostly up to 57.1 µM
# On the % scale 0 is the no-effect control and ±100 the full control effect.
# Cytochrome P450 2C19 (Homo sapiens), sequence (P33261 whole entry, looked up): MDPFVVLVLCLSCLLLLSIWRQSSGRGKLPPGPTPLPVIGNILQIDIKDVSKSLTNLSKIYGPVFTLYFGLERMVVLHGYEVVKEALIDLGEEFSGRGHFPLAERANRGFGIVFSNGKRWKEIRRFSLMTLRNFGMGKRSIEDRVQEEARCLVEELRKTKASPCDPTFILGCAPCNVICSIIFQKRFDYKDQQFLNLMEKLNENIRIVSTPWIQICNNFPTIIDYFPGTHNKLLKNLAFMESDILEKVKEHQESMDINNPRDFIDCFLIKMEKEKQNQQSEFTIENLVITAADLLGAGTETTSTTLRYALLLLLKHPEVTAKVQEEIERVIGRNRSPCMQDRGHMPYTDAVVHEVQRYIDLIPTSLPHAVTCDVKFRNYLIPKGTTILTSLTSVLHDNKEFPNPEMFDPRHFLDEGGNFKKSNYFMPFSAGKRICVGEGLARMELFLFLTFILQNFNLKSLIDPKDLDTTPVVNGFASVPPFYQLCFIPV
Compound,AC50,"activity, negative = inhibition"
C(#CCN1CCCC1)CN1CCCC1,inactive,
NS(=O)(=O)c1cc([C@@]2(O)NC(=O)c3ccccc32)ccc1Cl,inactive,
N[C@H](CCCCCP(=O)(O)O)C(=O)O,inactive,
O=C(O)CC[N+](=O)[O-],inactive,
CCOP(=O)(OCC)C(NC(=O)C(Cl)Cl)C(Cl)(Cl)Cl (centres undefined),10 µM (active),
NCc1cc(=O)[nH]o1,inactive,
CC[C@@H]1CN2CCc3cc(OC)c(OC)cc3[C@H]2C[C@@H]1C[C@@H]1NCCc2cc(O)c(OC)cc21,inactive,
c1ccc2cc(CC3=NCCN3)ccc2c1,inactive,
S=C=Nc1cccc(C2(N3CCCCC3)CCCCC2)c1,inactive,
COc1ccc(C[C@H]2NC[C@H](O)[C@@H]2OC(C)=O)cc1,3.16 µM (active),
C=C(CC1(C(C)NP(=O)(c2ccccc2)c2ccccc2)CC1)c1ccccc1 (centres undefined),10 µM (active),
Cc1ccccc1-c1cncnc1NCCc1cnc[nH]1,0.0501 µM (active),
CCN1C[C@@]2(COC)[C@H]3[C@@H](OC)[C@H]4C1[C@@]3([C@H](OC)C[C@@H]2O)[C@H]1C[C@@]2(O)[C@@H](OC(=O)c3ccccc3)[C@@H]1[C@@]4(OC(C)=O)[C@H](O)[C@@H]2OC,,37.6% [at 25.6 µM] (inactive)
Cc1ccccc1OCCN=Cc1c(O)n(C)c(=O)n(C)c1=O,10 µM (active),
c1cc(CN2CCC3(CCNCC3)CC2)ccn1,inactive,
CCN1C[C@]2(COC)CC[C@H](O)[C@@]34[C@@H]5C[C@H]6[C@@H](OC)[C@H]5[C@](O)(C[C@@H]6OC)[C@@](O)([C@@H](OC)[C@H]23)[C@@H]14,inactive,
C[C@H]1CC[C@@]2(NC1)O[C@@H]1C[C@H]3[C@@H]4CC=C5C[C@@H](O)CC[C@]5(C)[C@@H]4CC[C@]3(C)[C@@H]1[C@@H]2C,inactive,
C=C[C@H]1CN2CC[C@@H]1C[C@H]2[C@@H](O)c1ccnc2ccccc12,inactive,
COC(=O)C1(C)C=C2C(=C(C)C(=O)C2C)CN1 (centres undefined),inactive,
CN(C)[C@H]1C(=O)C(C(N)=O)=C(O)[C@]2(O)C(=O)C3=C(O)c4c(O)cccc4[C@@](C)(O)[C@H]3C[C@@H]12,inactive,
N[C@@H](Cn1oc(=O)[nH]c1=O)C(=O)O,inactive,
c1ccc(CN2CCC3(CCc4ccccc43)CC2)cc1,2.51 µM (active),
O=C(O)CP(=O)(O)c1ccc(Cl)cc1,inactive,

Compound,AC50,"activity, negative = inhibition"
C=CCN1C[C@H](C)N([C@H](c2ccc(C(=O)N(CC)CC)cc2)c2cccc(O)c2)C[C@H]1C,inactive,
Cn1c(=O)c2[nH]cnc2n(C)c1=O,inactive,
NC(N)=Nc1ccc2[nH]c3c(c2c1)C[C@]1(O)[C@@H]2Cc4ccc(O)c5c4[C@]1(CCN2CC1CC1)[C@H]3O5,inactive,
Cc1o[nH]c(=O)c1C[C@H](N)C(=O)O,inactive and 2.51 µM (active),
C[C@H](c1ccccc1)N1CCN([C@@H](C)c2ccccc2)CC1,,-29.5% [at 11.4 µM] (inactive)
CC[C@H](C)C(=O)O[C@@H]1[C@H](O)[C@@H]2[C@H](CN3C[C@@H](C)CC[C@@H]3[C@@]2(C)O)[C@@H]2C[C@@]34O[C@@]5(O)[C@@H](OC(=O)[C@](C)(O)CC)CC[C@@]3(C)[C@H]5[C@H](OC(C)=O)[C@@H](OC(C)=O)[C@H]4[C@]12O,inactive,
COC(=O)C(O)(c1c(C)[nH]c2ccccc12)C(F)(F)F (centres undefined),5.01 µM (active),
O=C1NC(=S)NC(=O)C1=Cc1cccc2cc3ccccc3cc12,,-39.2% [at 11.4 µM] (inactive)
CN1CC[C@@]2(CCCN(C(=O)Oc3ccccc3)C2)C1,inactive,
N[C@@H](Cc1cc(Br)c(O)c(Br)c1)C(=O)O,,11.6% [at 11.4 µM] (inactive)
CC(C)c1ccc(C(O)(C(=O)O)c2ccc(C(C)C)cc2)cc1,,21.5% [at 11.4 µM] (inactive)
CNC[C@H](O)c1ccc(O)cc1,inactive,
Cc1ccc(N2C(=O)/C(=C/c3ccc(CN(CCC#N)S(C)(=O)=O)o3)C(=O)NC2=S)cc1C,10 µM (active),
CCCCCCCCCOc1ccc2[nH]cc(CCN)c2c1,10 µM (active),
CN(N=O)C(=O)N[C@H]1C(O)OC(CO)[C@@H](O)[C@H]1O (some centres undefined),7.94 µM (active),
CCNC(C)(C)[C@@H](SS)c1ccc(Br)cc1,,-70.9% [at 11.4 µM] (inactive)
CC[C@@]1(c2ccc(N)cc2)CCC(=O)NC1=O,inactive,
O=C(Oc1ccccc1)N1CCC[C@@]2(CCN(C(c3ccccc3)c3ccccc3)C2)C1,inactive,
CC(C)(C)CC(=O)NC(=S)Nc1ccccc1C(F)(F)F,3.16 µM (active),
CC1=NN(c2ccc(S(=O)(=O)O)cc2C)C(=[OH+])[C@H]1N=Nc1cc(S(=O)(=O)O)ccc1C(=O)O.O.[Cr],,33.2% [at 11.4 µM] (inactive)
c1ccc2c(c1)[I+]c1ccccc1-2,501 nM (active) and 63.1 nM (active),
C[C@]12N[C@@H](Cc3ccccc31)c1ccccc12,inactive,
CCCN1CCC[C@H](c2cccc(C#N)c2)C1,inactive,

Compound,AC50,"activity, negative = inhibition"
C[C@@]12CC[C@@H]3[C@H](CCC4=CC(=O)CC[C@]43C)[C@@H]1CC[C@@H]2C(=O)Cn1cnc2c(=S)nc[nH]c21,,-3.21% [at 11.4 µM] (inactive)
C[C@]12CC[C@H](O)CC1=CC[C@@H]1[C@H]2CC[C@]2(C)C(=O)CC[C@H]12,inactive,
c1ccc([C@H]2CNCc3ccccc32)cc1,inactive,
Clc1cccc(N2CCNCC2)c1,inactive,
CCCN(CCC)C1Cc2cc(OC)c(OC)cc2C1,inactive,
C[C@H](Br)C(=O)c1ccc2cc(Br)c3ccccc3c2c1,,-42.1% [at 11.4 µM] (inactive)
COc1ccccc1CC1C(=O)C2CCN1CC2 (centres undefined),inactive,
O=C1c2cc([N+](=O)[O-])ccc2-c2ccc3c4ccc5c6c(ccc(c7ccc1c2c73)c64)C(=O)c1cc([N+](=O)[O-])ccc1-5,,-4.82% [at 11.4 µM] (inactive)
O=C(O)[C@H]1C[C@@H]1[C@H](NP(=O)(c1ccccc1)c1ccccc1)c1ccccc1,inactive,
O=P(Nc1ccccc1)(Nc1ccccc1)Oc1cccc(Cl)c1,5.01 µM (active),
C[N+]1(C)CCO[C@@](O)(c2ccc(-c3ccc([C@]4(O)C[N+](C)(C)CCO4)cc3)cc2)C1,inactive,
COc1cc2c3cc1Oc1c(O)c(OC)cc4c1[C@@H](Cc1ccc(cc1)Oc1cc(ccc1O)C[C@H]3N(C)CC2)N(C)CC4,,-11% [at 11.4 µM] (inactive)
C[C@@H]1[C@@H]2Cc3ccc(O)cc3[C@@]1(C)CCN2CC1CC1,inactive,
CCOC(=O)C1Cc2c([nH]c3ccccc23)CN1 (centres undefined),1.58 µM (active),
Cc1nc2sccc2c(=O)n1-c1ccccc1Cl,2.82 µM (active),
c1cnc(N2CC[C@@]3(CCCNC3)C2)nc1,inactive,
N[C@H](CCl)C(=O)O,inactive,
O=C(Nc1ccc(Cl)cc1)Nc1nccs1,25.1 µM (active),
O=[N+]([O-])O[C@H]1CO[C@H]2[C@H]1OC[C@@H]2O[N+](=O)[O-],inactive,
c1ccc(N2CC[C@@]3(CCCNC3)C2)cc1,inactive,
CCN1C[C@@]2(COC)CC[C@H](O)[C@@]34[C@@H]2C[C@@H]([C@@H]13)[C@]1(O)C[C@@H](OC)C2C[C@H]4[C@H]1[C@H]2OC(C)=O,,-2.58% [at 25.6 µM] (inactive)
Cc1ccc2c(c1)C1CN(C)CCC1N2C(=O)Nc1cccc(Cl)c1 (centres undefined),25.1 µM (active),
CC(=NCc1ccco1)c1c(O)n(-c2ccccc2)c(=O)[nH]c1=O,10 µM (active),

Compound,AC50,"activity, negative = inhibition"
CCNC(=O)[C@@H]1O[C@@H](n2cnc3c(N)ncnc32)[C@H](O)[C@H]1O,inactive,
CS(=N)(=O)CC[C@@H](N)C(=O)O (some centres undefined),inactive,
O=C(O)c1cc[c]([Hg][S]c2ncnc3nc[nH]c23)cc1,0.631 µM (active),
C/C=C1\C[C@H](C)[C@@](O)(CO)C(=O)OCC2=CCN3CC[C@@H](OC1=O)[C@@H]23,,-42% [at 25.6 µM] (inactive)
C[C@H](N)c1cccc(Cl)c1Cl,inactive,
CN1CCN(c2ccc([N+](=O)[O-])c(N/N=C3\CN4CCC3CC4)c2)CC1,7.08 µM (active),
COc1ccc2c(c1O)-c1c(OC)c(OC)cc3c1[C@H](C2)N(C)CC3,inactive,
COc1ccc(OC)c([C@H](O)[C@H](C)N)c1,inactive,
O=C(Oc1ccccc1)N1CCC2(CCN(Cc3nccs3)CC2)CC1,inactive,
COc1cc2c(cc1O)C[C@@H]1c3c(cc(O)c(OC)c3-2)CCN1C,,12.7% [at 11.4 µM] (inactive)
C[C@@]12CC[C@@H]3[C@H](CCC4=CC(=O)CC[C@]43C)[C@@H]1CC[C@@H]2C(=O)COS(=O)(=O)c1ccc(Br)cc1,,-21.8% [at 11.4 µM] (inactive)
NC(N)=NC(=O)c1nc(Cl)c(N)nc1N,inactive,
CCN(CC)CCO[C@H]1CC[C@@]2(C)C(=CC[C@@H]3[C@H]2CC[C@]2(C)C(=O)CC[C@H]32)C1,inactive,
CN(C)C(=O)Oc1cccc([N+](C)(C)C)c1,inactive,
COCCNC(=S)NC1CC2CCCC(C1)N2Cc1cccs1 (centres undefined),inactive,
CC(C)COC(=O)OCN1C(=O)CN(CCN2CC(=O)N(COC(=O)OCC(C)C)C(=O)C2)CC1=O,inactive,
C[C@]12CC[C@H]3c4ccc(O)cc4CC[C@@H]3[C@H]1CC[C@@H]2OC(=O)CCc1ccccc1,,-66% [at 11.4 µM] (inactive)
COc1cc(C(=O)OC2C[C@H]3CC[C@@H](C2)N3C)ccc1O (some centres undefined),inactive,
COc1cccc(-n2c(O)c(C=NCCN3CCOCC3)c(=O)[nH]c2=O)c1,inactive,
O=C(O)Cc1cnc[nH]1,inactive,
